Measured values taken from PubChem BioAssay AID1159580 (chemical genetic matrix, 2015).
Where “and” joins values, the source holds several entries; their conditions need not be identical. Identical values can stand only once. The whole screen tested about 5,500 compounds, of which about 2,000 (36%) were called active. Roughly 18% stayed inconclusive and do not appear here. Cut-off read from the data, not from the text of the source: active = normalized growth mostly below about 0.91 (no sharp cut-off); inconclusive = no clear call, values can overlap the other calls; inactive = mostly above about 0.92. This is one part of the list.

Experiment: chemical genetic growth profiling, strain panel (AID 1159580);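 note: tested at 20 µM; growth read once vehicle control cultures reached saturation at 30 °C; 1 = growth at the plate median or of vehicle wells; lower values mean less growth of the strain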
Conditions: S. cerevisiae deletion strains, growth OD

Measured: normalized growth

c1ccc(CN(CC2=NCCN2)c2ccccc2)cc1
inactive: locus YAL013W, strain DEP1, active compounds read low 1.01 | locus YAL021C, strain ccr4, active compounds read low 0.973 | locus YAL026C, strain drs2, active compounds read low 0.999 | locus YAL030W, strain snc1, active compounds read low 1.01 | locus YBL061C, strain skt5, active compounds read low 1.03 | locus YBR009C, strain hhf1, active compounds read low 0.998 | locus YBR021W, strain FUR4, active compounds read low 1.02 | locus YBR023C, strain chs3, active compounds read low 1.02 | locus YBR171W, strain sec66, active compounds read low 1.02 | locus YBR229C, strain ROT2, active compounds read low 1 | locus YBR231C, strain swc5, active compounds read low 0.999 | locus YBR279W, strain paf1, active compounds read low 1.02 | locus YCL011C, strain gbp2, active compounds read low 0.989 | locus YCL016C, strain dcc1, active compounds read low 0.976 | locus YCL029C, strain bik1, active compounds read low 1.01 | locus YCL069W, strain vba3, active compounds read low 1.02 | locus YCR088W, strain abp1, active compounds read low 1.01 | locus YDL005C, strain med2, active compounds read low 1.01 | locus YDL035C, strain GPR1, active compounds read low 1.02 | locus YDL040C, strain nat1, active compounds read low 1.02 | locus YDL074C, strain BRE1, active compounds read low 1.01 | locus YDL101C, strain DUN1, active compounds read low 1.01 | locus YDL134C, strain PPH21, active compounds read low 1.01 | locus YDL185W, strain tfp1, active compounds read low 1 | locus YDL192W, strain arf1, active compounds read low 1 | locus YDR001C, strain nth1, active compounds read low 1.01 | locus YDR069C, strain doa4, active compounds read low 1.02 | locus YDR101C, strain arx1, active compounds read low 0.994 | locus YDR137W, strain rgp1, active compounds read low 0.967 | locus YDR159W, strain sac3, active compounds read low 1 | locus YDR162C, strain NBP2, active compounds read low 1.03 | locus YDR195W, strain ref2 1.02 | locus YDR297W, strain sur2, active compounds read low 1.01 | locus YDR318W, strain mcm21, active compounds read low 0.992 | locus YDR334W, strain swr1, active compounds read low 1.02 | locus YDR335W, strain msn5, active compounds read low 1 | locus YDR388W, active compounds read low 1.01 | locus YDR392W, strain spt3, active compounds read low 0.961 | locus YDR502C, strain sam2, active compounds read low 1 | locus YEL003W, strain gim4, active compounds read low 1.03 | locus YEL037C, strain rad23, active compounds read low 1.01 | locus YEL061C, strain CIN8 (second series), active compounds read low 1.01 | locus YEL061C, strain CIN8, active compounds read low 1.01 | locus YER015W, strain faa2, active compounds read low 0.999 | locus YER016W, strain bim1, active compounds read low 1.01 | locus YER110C, active compounds read low 0.992 | locus YER111C, strain swi4, active compounds read low 1.03 | locus YER155C, strain BEM2 (second series), active compounds read low 1.04 | locus YER155C, strain BEM2, active compounds read low 0.997 | locus YER167W, strain BCK2, active compounds read low 1.01 | locus YFR010W, strain ubp6, active compounds read low 1.02 | locus YGL078C, strain dbp3, active compounds read low 0.997 | locus YGL086W, strain mad1, active compounds read low 0.997 | locus YGL167C, strain pmr1, active compounds read low 1.03 | locus YGL173C, strain kem1, active compounds read low 1.03 | locus YGL227W, strain vid30, active compounds read low 1.01 | locus YGL240W, strain doc1, active compounds read low 1.04 | locus YGL248W, strain PDE1, active compounds read low 1 | locus YGL253W, strain hxk2, active compounds read low 1 | locus YGR135W, strain pre9, active compounds read low 1 | locus YGR252W, strain gcn5, active compounds read low 0.997 | locus YHR013C, strain ard1, active compounds read low 0.972 | locus YHR027C, strain rpn1, active compounds read low 1.02 | locus YHR030C, strain SLT2, active compounds read low 1.01 and 1.02 | locus YHR079C, strain IRE1 (second series), active compounds read low 0.995 | locus YHR079C, strain IRE1, active compounds read low 1.03 | locus YHR094C, strain hxt1, active compounds read low 1 | locus YHR129C, strain ARP1, active compounds read low 1.01 | locus YHR142W, strain chs7, active compounds read low 1 | locus YHR200W, strain rpn10, active compounds read low 1.01 | locus YIL066C, strain RNR3, active compounds read low 1.03 | locus YIL073C, strain SPO22, active compounds read low 1 | locus YIL125W, strain kgd1, active compounds read low 1 | locus YIR030C, strain dcg1, active compounds read low 0.991 | locus YJL092W, strain hpr5, active compounds read low 1.03 | locus YJL095W, strain BCK1 (second series), active compounds read low 1.01 | locus YJL095W, strain BCK1, active compounds read low 1.02 and 1.04 | locus YJL115W, strain asf1, active compounds read low 0.999 | locus YJL129C, strain trk1, active compounds read low 1.03 | locus YJL134W, strain LCB3, active compounds read low 1.01 | locus YJL154C, strain vps35, active compounds read low 1.01 | locus YJL164C, strain tpk1, active compounds read low 0.974 | locus YJL166W, strain qcr8, active compounds read low 1.03 | locus YJL168C, strain set2, active compounds read low 0.993 | locus YJL187C, strain SWE1 (second series), active compounds read low 1.01 | locus YJR043C, strain POL32, active compounds read low 1.01 | locus YJR066W, strain TOR1, active compounds read low 0.983 | locus YKL009W, strain mrt4, active compounds read low 0.994 | locus YKL068W, active compounds read low 1 | locus YKL085W, strain MDH1 (second series), active compounds read low 1.01 | locus YKL085W, strain MDH1, active compounds read low 1.01 | locus YKL160W, strain elf1, active compounds read low 1.02 | locus YKR001C, strain vps1, active compounds read low 0.997 | locus YKR026C, strain gcn3, active compounds read low 0.97 | locus YKR091W, strain srl3, active compounds read low 0.999 | locus YLL001W, strain dnm1, active compounds read low 1.03 | locus YLL026W, active compounds read low 1.02 | locus YLL041C, strain sdh2, active compounds read low 1.01 | locus YLR027C, strain aat2, active compounds read low 0.993 | locus YLR039C, strain RIC1, active compounds read low 0.993 | locus YLR058C, strain SHM2, active compounds read low 1.01 | locus YLR102C, strain apc9, active compounds read low 0.998 | locus YLR113W, strain HOG1, active compounds read low 1.04 | locus YLR221C, strain rsa3, active compounds read low 1.01 | locus YLR258W, strain gsy2, active compounds read low 0.992 | locus YLR262C, strain YPT6 (second series), active compounds read low 1.01 | locus YLR262C, strain YPT6, active compounds read low 1.04 | locus YLR268W, strain sec22, active compounds read low 0.999 | locus YLR320W, strain mms22, active compounds read low 0.982 | locus YLR330W, strain CHS5, active compounds read low 1.01 | locus YLR342W, strain FKS1 (second series), active compounds read low 1.03 | locus YLR342W, strain FKS1, active compounds read low 1.02 | locus YLR357W, strain rsc2, active compounds read low 1.03 | locus YLR370C, strain arc18, active compounds read low 1 | locus YLR371W, strain rom2, active compounds read low 1.01 | locus YLR384C, strain iki3, active compounds read low 1.02 | locus YLR418C, strain cdc73, active compounds read low 1.02 | locus YML016C, strain PPZ1, active compounds read low 1 | locus YML032C, strain rad52, active compounds read low 0.993 | locus YML120C, strain ndi1, active compounds read low 1.03 | locus YML124C, strain tub3, active compounds read low 0.992 | locus YMR058W, strain fet3, active compounds read low 1.01 | locus YMR078C, strain ctf18, active compounds read low 1 | locus YMR125W, strain sto1, active compounds read low 1.01 | locus YMR129W, active compounds read low 1.02 | locus YMR205C, strain PFK2, active compounds read low 1.02 | locus YMR223W, strain ubp8, active compounds read low 1 | locus YMR231W, strain pep5, active compounds read low 1 | locus YMR307W, strain GAS1, active compounds read low 1.08 | locus YNL067W, strain RPL9B, active compounds read low 1.02 | locus YNL071W, strain lat1, active compounds read low 0.999 | locus YNL183C, strain NPR1, active compounds read low 0.975 | locus YNL209W, strain ssb2, active compounds read low 0.996 | locus YNL233W, strain BNI4, active compounds read low 1 | locus YNL248C, strain rpa49, active compounds read low 0.987 | locus YNL250W, strain rad50, active compounds read low 0.992 | locus YNL271C, strain bni1, active compounds read low 0.995 | locus YNL298W, strain CLA4, active compounds read low 1.01 | locus YNL307C, strain MCK1, active compounds read low 1 | locus YNL322C, strain KRE1 (second series), active compounds read low 1.01 | locus YNR049C, strain mso1, active compounds read low 1.01 | locus YNR052C, strain pop2, active compounds read low 0.996 | locus YOL012C, strain htz1 0.89 | locus YOL147C, strain pex11, active compounds read low 1 | locus YOR001W, strain rrp6, active compounds read low 1.02 | locus YOR061W, strain CKA2, active compounds read low 1.01 | locus YOR069W, strain VPS5, active compounds read low 1 | locus YOR070C, strain gyp1, active compounds read low 1 | locus YOR080W, strain dia2, active compounds read low 1.01 | locus YOR083W, strain WHI5, active compounds read low 1.02 | locus YOR106W, strain vam3, active compounds read low 1.03 | locus YOR136W, strain idh2, active compounds read low 1 | locus YOR144C, strain elg1, active compounds read low 0.998 | locus YOR184W, strain ser1, active compounds read low 1.01 | locus YOR231W, strain MKK1, active compounds read low 1.06 | locus YOR265W, strain rbl2, active compounds read low 1.01 | locus YOR270C, strain vph1, active compounds read low 0.988 | locus YOR290C, strain snf2, active compounds read low 0.969 | locus YOR316C, strain cot1, active compounds read low 1 | locus YPL051W, strain arl3, active compounds read low 1.03 | locus YPL078C, strain atp4, active compounds read low 1.04 | locus YPL106C, strain sse1, active compounds read low 0.998 | locus YPL240C, strain hsp82, active compounds read low 0.97 | locus YPL241C, strain CIN2, active compounds read low 1.01 | locus YPL256C, strain CLN2, active compounds read low 1.06 | locus YPR119W, strain clb2, active compounds read low 0.991 | locus YPR141C, strain kar3, active compounds read low 1 | locus YPR163C, strain tif3, active compounds read low 1.01 | locus YPR167C, strain met16, active compounds read low 0.996 | strain wtn01, active compounds read low 0.99
